The full list was thinned out, with the strongest signals kept by preference.
Key:
Assay in all cases: glycan array binding signal (z-score within array); higher = stronger binding
Conditions in all cases: glycan notation: IUPAC condensed, linker removed
[1] = target: Fuc(a1-2)Gal(b1-3)GalNAc(a1-3)[Fuc(a1-2)]Gal(b1-4)GlcNAc
Outline: (§1)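 Columns mapping to the same glycan were averaged after glycan names were converted to IUPAC-condensed notation. The data come from 3228 arrays in the Consortium for Functional Glycomics database, limited to those with an available protein sequence. Binding is reported as a within-array Z-score averaged across arrays of one protein sequence and across linkers.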

[2] = target: Fuc(a1-2)Gal(b1-3)GlcNAc(b1-3)[Neu5Ac(a2-6)Gal(b1-4)GlcNAc(b1-6)]Gal(b1-4)Glc
Outline: as §1

[3] = target: Fuc(a1-2)[Gal(a1-3)]Gal(b1-3)GlcNAc
Outline: as §1

[4] = target: Fuc(a1-2)[Gal(a1-3)]Gal(b1-3)GlcNAc(b1-3)GalNAc
Outline: as §1

[5] = target: Fuc(a1-2)[Gal(a1-3)]Gal(b1-4)GlcNAc(b1-3)[Fuc(a1-2)[Gal(a1-3)]Gal(b1-4)GlcNAc(b1-6)]GalNAc
Outline: as §1

[6] = target: Fuc(a1-2)[GalNAc(a1-3)]Gal(b1-3)GlcNAc
Outline: as §1

[7] = target: Fuc(a1-2)[GalNAc(b1-3)]Gal
Outline: as §1

[8] = target: Fuc(a1-3)[Gal(b1-4)]Glc6S
Outline: as §1

Gal(a1-3)Gal = target: Gal(a1-3)Gal
Outline: as §1

[9] = target: Gal(a1-4)Gal(b1-4)GlcNAc(b1-2)Man(a1-3)[Gal(a1-4)Gal(b1-4)GlcNAc(b1-2)Man(a1-6)]Man(b1-4)GlcNAc(b1-4)GlcNAc
Outline: as §1

Gal(b1-2)Gal = target: Gal(b1-2)Gal
Outline: as §1

[10] = target: Gal(b1-3)GalNAc(b1-3)Gal(a1-4)Gal(b1-4)Glc
Outline: as §1

[11] = target: Gal(b1-3)GalNAc(b1-4)[Neu5Ac(a2-3)]Gal(b1-4)Glc
Outline: as §1

[12] = target: Gal(b1-3)GlcNAc(b1-6)Gal(b1-4)GlcNAc
Outline: as §1

[13] = target: Gal(b1-3)[Fuc(a1-4)]GlcNAc(b1-3)Gal(b1-4)[Fuc(a1-3)]GlcNAc
Outline: as §1

[14] = target: Gal(b1-4)GlcNAc(b1-2)Man(a1-3)[Gal(b1-4)GlcNAc(b1-2)Man(a1-6)]Man(b1-4)GlcNAc(b1-4)[Fuc(a1-6)]GlcNAc
Outline: as §1

[15] = target: Gal(b1-4)GlcNAc(b1-2)[Gal(b1-4)GlcNAc(b1-4)]Man(a1-3)[GlcNAc(b1-4)][Gal(b1-4)GlcNAc(b1-2)Man(a1-6)]Man(b1-4)GlcNAc(b1-4)GlcNAc
Outline: as §1

[16] = target: Gal(b1-4)GlcNAc(b1-3)Gal(b1-4)GlcNAc(b1-3)Gal(b1-4)GlcNAc(b1-2)Man(a1-3)[Gal(b1-4)GlcNAc(b1-3)Gal(b1-4)GlcNAc(b1-3)Gal(b1-4)GlcNAc(b1-2)Man(a1-6)]Man(b1-4)GlcNAc(b1-4)[Fuc(a1-6)]GlcNAc
Outline: as §1

[17] = target: Gal(b1-4)GlcNAc(b1-6)[Gal(b1-4)GlcNAc(b1-3)]GalNAc
Outline: as §1

Gal3S(b1-3)GalNAc = target: Gal3S(b1-3)GalNAc
Outline: as §1

Gal4S6S(b1-4)GlcNAc = target: Gal4S6S(b1-4)GlcNAc
Outline: as §1

[18] = target: GlcNAc(a1-4)Gal(b1-4)GlcNAc(b1-3)Gal(b1-4)GlcNAc
Outline: as §1

[19] = target: GlcNAc(b1-3)Gal(b1-4)GlcNAc(b1-2)[GlcNAc(b1-3)Gal(b1-4)GlcNAc(b1-6)]Man(a1-6)[GlcNAc(b1-3)Gal(b1-4)GlcNAc(b1-2)Man(a1-3)]Man(b1-4)GlcNAc(b1-4)GlcNAc
Outline: as §1

[20] = target: GlcNAc(b1-3)Gal(b1-4)GlcNAc(b1-3)Gal(b1-4)GlcNAc(b1-2)Man(a1-3)[GlcNAc(b1-3)Gal(b1-4)GlcNAc(b1-3)Gal(b1-4)GlcNAc(b1-2)Man(a1-6)]Man(b1-4)GlcNAc(b1-4)GlcNAc
Outline: as §1

[21] = target: GlcNAc(b1-3)Gal(b1-4)GlcNAc(b1-3)Gal(b1-4)GlcNAc(b1-2)Man(a1-3)[GlcNAc(b1-3)Gal(b1-4)GlcNAc(b1-3)Gal(b1-4)GlcNAc(b1-2)Man(a1-6)]Man(b1-4)GlcNAc(b1-4)[Fuc(a1-6)]GlcNAc
Outline: as §1

[22] = target: GlcNAc(b1-3)Gal(b1-4)GlcNAc(b1-3)Gal(b1-4)GlcNAc(b1-2)[GlcNAc(b1-3)Gal(b1-4)GlcNAc(b1-3)Gal(b1-4)GlcNAc(b1-6)]Man(a1-6)[GlcNAc(b1-3)Gal(b1-4)GlcNAc(b1-3)Gal(b1-4)GlcNAc(b1-2)Man(a1-3)]Man(b1-4)GlcNAc(b1-4)[Fuc(a1-6)]GlcNAc
Outline: as §1

[23] = target: GlcNAc(b1-3)Gal(b1-4)GlcNAc(b1-3)Gal(b1-4)GlcNAc(b1-3)Gal(b1-4)GlcNAc(b1-2)Man(a1-3)[GlcNAc(b1-3)Gal(b1-4)GlcNAc(b1-3)Gal(b1-4)GlcNAc(b1-3)Gal(b1-4)GlcNAc(b1-2)Man(a1-6)]Man(b1-4)GlcNAc(b1-4)GlcNAc
Outline: as §1

[24] = target: GlcNAc(b1-3)Gal(b1-4)GlcNAc(b1-3)Gal(b1-4)GlcNAc(b1-3)Gal(b1-4)GlcNAc(b1-2)Man(a1-3)[GlcNAc(b1-3)Gal(b1-4)GlcNAc(b1-3)Gal(b1-4)GlcNAc(b1-3)Gal(b1-4)GlcNAc(b1-2)Man(a1-6)]Man(b1-4)GlcNAc(b1-4)[Fuc(a1-6)]GlcNAc
Outline: as §1

[25] = target: GlcNAc(b1-3)Gal(b1-4)GlcNAc(b1-3)Gal(b1-4)GlcNAc(b1-3)Gal(b1-4)GlcNAc(b1-2)[GlcNAc(b1-3)Gal(b1-4)GlcNAc(b1-3)Gal(b1-4)GlcNAc(b1-3)Gal(b1-4)GlcNAc(b1-6)]Man(a1-6)[GlcNAc(b1-3)Gal(b1-4)GlcNAc(b1-3)Gal(b1-4)GlcNAc(b1-3)Gal(b1-4)GlcNAc(b1-2)Man(a1-3)]Man(b1-4)GlcNAc(b1-4)[Fuc(a1-6)]GlcNAc
Outline: as §1

[26] = target: GlcNAc(b1-3)Gal(b1-4)GlcNAc(b1-3)Gal(b1-4)GlcNAc(b1-3)Gal(b1-4)GlcNAc(b1-3)Gal(b1-4)GlcNAc(b1-2)Man(a1-3)[GlcNAc(b1-3)Gal(b1-4)GlcNAc(b1-3)Gal(b1-4)GlcNAc(b1-3)Gal(b1-4)GlcNAc(b1-3)Gal(b1-4)GlcNAc(b1-2)Man(a1-6)]Man(b1-4)GlcNAc(b1-4)GlcNAc
Outline: as §1

[27] = target: GlcNAc(b1-3)Gal(b1-4)GlcNAc(b1-3)Gal(b1-4)GlcNAc(b1-3)Gal(b1-4)GlcNAc(b1-3)Gal(b1-4)GlcNAc(b1-2)Man(a1-3)[GlcNAc(b1-3)Gal(b1-4)GlcNAc(b1-3)Gal(b1-4)GlcNAc(b1-3)Gal(b1-4)GlcNAc(b1-3)Gal(b1-4)GlcNAc(b1-2)Man(a1-6)]Man(b1-4)GlcNAc(b1-4)[Fuc(a1-6)]GlcNAc
Outline: as §1

[28] = target: GlcNAc(b1-3)Gal(b1-4)GlcNAc(b1-3)Gal(b1-4)GlcNAc(b1-3)Gal(b1-4)GlcNAc(b1-3)Gal(b1-4)GlcNAc(b1-2)[GlcNAc(b1-3)Gal(b1-4)GlcNAc(b1-3)Gal(b1-4)GlcNAc(b1-3)Gal(b1-4)GlcNAc(b1-3)Gal(b1-4)GlcNAc(b1-6)]Man(a1-6)[GlcNAc(b1-3)Gal(b1-4)GlcNAc(b1-3)Gal(b1-4)GlcNAc(b1-3)Gal(b1-4)GlcNAc(b1-3)Gal(b1-4)GlcNAc(b1-2)Man(a1-3)]Man(b1-4)GlcNAc(b1-4)[Fuc(a1-6)]GlcNAc
Outline: as §1

[29] = target: Man(a1-3)[Man(a1-6)]Man(a1-6)[Man(a1-3)]Man(b1-4)GlcNAc(b1-4)GlcNAc
Outline: as §1

[30] = target: Man(a1-3)[Man(a1-6)]Man(b1-4)GlcNAc(b1-4)[Fuc(a1-6)]GlcNAc
Outline: as §1

[31] = target: Neu5Ac(a2-3)Gal(b1-3)[Neu5Ac(a2-6)]GlcNAc(b1-3)[Fuc(a1-3)[Gal(b1-4)]GlcNAc(b1-6)]Gal(b1-4)Glc
Outline: as §1

[32] = target: Neu5Ac(a2-3)Gal(b1-4)GlcNAc(b1-6)GalNAc
Outline: as §1

[33] = target: Neu5Ac(a2-3)Gal(b1-4)[Fuc(a1-3)]GlcNAc(b1-6)[Gal(b1-3)]GalNAc
Outline: as §1

[34] = target: Neu5Ac(a2-3)[GalNAc(b1-4)]Gal(b1-4)GlcNAc(b1-3)GalNAc
Outline: as §1

[35] = target: Neu5Ac(a2-6)Gal(b1-4)GlcNAc(b1-2)Man(a1-3)[GlcNAc(b1-4)][Neu5Ac(a2-6)Gal(b1-4)GlcNAc(b1-2)Man(a1-6)]Man(b1-4)GlcNAc(b1-4)GlcNAc
Outline: as §1

[36] = target: Neu5Ac(a2-6)Gal(b1-4)GlcNAc(b1-3)[Neu5Ac(a2-6)Gal(b1-4)GlcNAc(b1-6)]GalNAc
Outline: as §1

[37] = target: Neu5Ac(a2-6)GlcNAc(b1-4)GlcNAc(b1-4)GlcNAc
Outline: as §1

[38] = target: Neu5Ac(a2-8)Neu5Ac(a2-3)[GalNAc(b1-4)]Gal(b1-4)Glc
Outline: as §1

[39] = target: Neu5Ac(a2-8)Neu5Ac(a2-8)Neu5Ac(a2-3)[Gal(b1-3)GalNAc(b1-4)]Gal(b1-4)Glc
Outline: as §1

[40] = target: Neu5Ac(a2-8)Neu5Ac(a2-8)Neu5Ac(a2-3)[GalNAc(b1-4)]Gal(b1-4)Glc
Outline: as §1

B1: Di AAL2 (Agrocybe aegerita) (protein)
chain: MTSNVITQDLPIPVASRGFADIVGFGLDGVVIGRNAVNLQPFLAVKNFAQNAGGWLTTKHVRLIADTTGTGKGDIVGFGNAGVYVSVNNGKNTFADPPKMVIANFGYDAGGWRVEKHLRYLADIRKIGRADIIGFGEKGVLVSRNNGGLNFGPATLVLKDFGYDAGGWRLDRHLRFLADVTGNGHLDIVGFGDKHVFISRNNGDGTFAPAKSVIDNFCIDAGGWKIGDHPRFVADLTGDGTADIIGCGKAGCWVALNNGGGVFGQVKLVINDFGTDKGWQAAKHPRFIADLTGNGRGDVVGFGNAGVYVALNNGDGTFQSAKLVLKDFGVQQGWTVSKHRRFVVDLTGDGCADIIGFGEKETLVSYNDGKGNFGPVKALTNDFSFSGGKWAPETTVCWMANLDSSRHPAPAPMTSNVITQDLPIPVASRGFADIVGFGLDGVVIGRNAVNLQPFLAVKNFAQNAGGWLTTKHVRLIADTTGTGKGDIVGFGNAGVYVSVNNGKNTFADPPKMVIANFGYDAGGWRVEKHLRYLADIRKIGRADIIGFGEKGVLVSRNNGGLNFGPATLVLKDFGYDAGGWRLDRHLRFLADVTGNGHLDIVGFGDKHVFISRNNGDGTFAPAKSVIDNFCIDAGGWKIGDHPRFVADLTGDGTADIIGCGKAGCWVALNNGGGVFGQVKLVINDFGTDKGWQAAKHPRFIADLTGNGRGDVVGFGNAGVYVALNNGDGTFQSAKLVLKDFGVQQGWTVSKHRRFVVDLTGDGCADIIGFGEKETLVSYNDGKGNFGPVKALTNDFSFSGGKWAPETTVCWMANLDSSRH
glycan array binding signal (z-score) [1]: -0.31
glycan array binding signal (z-score) [2]: -0.337
glycan array binding signal (z-score) [3]: -0.338
glycan array binding signal (z-score) [4]: -0.312
glycan array binding signal (z-score) [5]: -0.292
glycan array binding signal (z-score) [6]: -0.172
glycan array binding signal (z-score) [7]: -0.337
glycan array binding signal (z-score) [8]: -0.322
glycan array binding signal (z-score) (Gal(a1-3)Gal): -0.332
glycan array binding signal (z-score) [9]: 5.32
glycan array binding signal (z-score) (Gal(b1-2)Gal): -0.333
glycan array binding signal (z-score) [10]: -0.331
glycan array binding signal (z-score) [11]: -0.314
glycan array binding signal (z-score) [12]: -0.333
glycan array binding signal (z-score) [13]: -0.331
glycan array binding signal (z-score) [14]: -0.343
glycan array binding signal (z-score) [15]: -0.313
glycan array binding signal (z-score) [16]: -0.209
glycan array binding signal (z-score) [17]: -0.313
glycan array binding signal (z-score) (Gal3S(b1-3)GalNAc): -0.334
glycan array binding signal (z-score) (Gal4S6S(b1-4)GlcNAc): -0.338
glycan array binding signal (z-score) [18]: 2.68
glycan array binding signal (z-score) [19]: 5.83
glycan array binding signal (z-score) [20]: 3.47
glycan array binding signal (z-score) [21]: 3.72
glycan array binding signal (z-score) [22]: 5.12
glycan array binding signal (z-score) [23]: 5.42
glycan array binding signal (z-score) [24]: 4.23
glycan array binding signal (z-score) [25]: 5.39
glycan array binding signal (z-score) [26]: 5.42
glycan array binding signal (z-score) [27]: 5.09
glycan array binding signal (z-score) [28]: 5.69
glycan array binding signal (z-score) [29]: -0.333
glycan array binding signal (z-score) [30]: -0.327
glycan array binding signal (z-score) [31]: -0.313
glycan array binding signal (z-score) [32]: -0.218
glycan array binding signal (z-score) [33]: -0.336
glycan array binding signal (z-score) [34]: -0.285
glycan array binding signal (z-score) [35]: -0.319
glycan array binding signal (z-score) [36]: -0.251
glycan array binding signal (z-score) [37]: -0.302
glycan array binding signal (z-score) [38]: -0.29
glycan array binding signal (z-score) [39]: -0.297
glycan array binding signal (z-score) [40]: -0.284
